In PubChem BioAssay (NCI):
This is part of a sample that, as a whole, favours compounds with a hit. Of some 83,000 tested, about 20% had one in any assay.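 Assay: single dose, 48 h. Readout: percent growth (0 = no net growth; negative = cell death). Active: <10.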 Unmarked numbers belong to inactive results. Activity calls are given as the source filed them.

Assays:
Assay in all cases: NCI-60 one-dose screen, 48 h (100 = growth as untreated, 0 = no growth, -100 = all killed)
Conditions in all cases: 10 µM unless noted
[1] = test system: T-47D breast
[2] = test system: BT-549 breast
[3] = test system: MDA-MB-435 melanoma
[4] = test system: SW-620 colon
[5] = test system: MCF7 breast
[6] = test system: HCT-116 colon
[7] = test system: HCC-2998 colon
[8] = test system: KM12 colon

SMILES	growth [1]	growth [2]	growth [3]	growth [4]	growth [5]	growth [6]	growth [7]	growth [8]
O=CN1N=C(c2cccc(Nc3ccnc4cc(Cl)ccc34)c2)CC1c1ccc(Cl)cc1 (stereo unspecified)	43.3%	8.58% (active)	-38.3% (active)	23.4%	14.6%	1% (active)	44.3%	28.1%
COc1ccc(C(=O)/C=C/c2ccccc2)cc1S(N)(=O)=O	77.6%	75.2%	96.5%	25.8%	25%	13.4%	95.2%	38%
CNC(=O)c1cc(Oc2ccc3c(c2)sc2nc(-c4ccc(NC(=O)[C@@H](NC(=O)OC)C(C)C)cc4)cn23)ccn1	8.68% (active)	14.2%	38.5%	84.3%	51.6%	55%	93.4%	32.8%
Cc1ccc(OCCOCCOCCOc2ccc(C)n(O)c2=S)c(=S)n1O	14%	50.4%	56.3%	24.5%	20.3%	9.46% (active)	57.9%	30.8%
CCN1CCN(CCNc2nccc(-c3c(-c4ccc(F)c(O)c4)nc4occn34)n2)S1(=O)=O	-1.77% (active)	21.2%	10.1%	44.1%	17.7%	16.3%	57.3%	13.7%
CC(C)c1ccc2c(c1)CC[C@H]1[C@](C)(C(=O)OCC#CCN3CCCC3)CCC[C@]21C	63.4%	93.4%	82.9%	84.6%	73.9%	48.5%	86.9%	81.4%
Cc1ccc(NC(=O)c2sc3nc(C)c(C(O)c4ccccc4)cc3c2N)cc1 (stereo unspecified)	42.3%	61.6%	-13.1% (active)	23.1%	19.2%	13.7%	12.1%	16.8%
COc1ccc(/C=N/NC(=O)Cn2c(-c3ccc(S(C)(=O)=O)cc3)nc3ccccc32)cc1	102%	103%	97.8%	97.6%	88.6%	91.7%	95.7%	104%
Cn1c(=O)c2[nH]c(SC/C(=N/O)c3ccc(Br)cc3)nc2n(C)c1=O	23.1%	28.3%	52%	92.7%	69.1%	28.3%	16.8%	56.9%
COC(=O)/C=C1/SC(=NCc2ccccc2)N(CCc2c[nH]c3ccccc23)C1=O	53.5%	66.9%	72.3%	72%	48.4%	53.6%	99.8%	70.4%
CCN(CC)C(=O)CC1=C(C)/C(=C/c2[nH]c(-c3ccc[nH]3)cc2OC)N=C1C	33.4%	21.4%	17.2%	15.2%	19.3%	1.94% (active)	30.4%	13.9%
CN(C)c1ccc(/C=C2\C=C(c3nc4ccccc4s3)OC2=O)cc1	78%	110%	100%	94.7%	70.8%	100%	97.8%	93.7%
O=C1C=C(SCCO)C(=O)c2ccccc21	-1.68% (active)	-26.5% (active)	-88.3% (active)	-52.6% (active)	-55.1% (active)	-48.5% (active)	78.3%	83.4%
CC(C)C1C2=C(NCCN1C(=O)c1ccncc1)C(C)(C)N(Cc1ccccc1)C2=O (stereo unspecified)	103%	104%	104%	105%	95.5%	92.8%	100%	97.6%
O=C(/C=C/c1ccccc1Cl)c1cccc(OCCCCOc2cccc(C(=O)/C=C/c3ccccc3Cl)c2)c1	91.2%	116%	106%	99%	51.7%	50.1%	104%	101%
COc1ccc(/C=C(/C(=O)N2CCNCC2)c2cc(OC)c(OC)c(OC)c2)cc1O	31.6%	58.5%	-45% (active)	35.1%	23%	19.8%	78.4%	21.3%

SMILES	growth [1]	growth [2]	growth [3]	growth [4]	growth [5]	growth [6]	growth [7]	growth [8]
CSc1nc2ccc(C)cc2cc1/C=C1/C=C(c2ccccc2)NC1=O	-0.11% (active)	76%	30.9%	34.9%	48.1%	9.26% (active)	83.4%	70.4%
N#Cc1c(-c2ccc(Cl)cc2)nc(NN=Cc2ccc[nH]2)nc1N1CCOCC1	64.9%	16.9%	94.7%	89.2%	70.7%	90.1%	94.1%	36.5%
N#Cc1c(-c2ccccc2)cc(-c2ccccc2)n(CCCCC(=O)NO)c1=O	9.65% (active)	52.8%	-13.7% (active)	11.5%	20.5%	5.09% (active)	29.3%	22.9%
C#Cc1cccc(Nc2ncnc3cc(NC(=O)CCl)ccc23)c1	-52.7% (active)	-76.7% (active)	-70.8% (active)	-61.6% (active)	-50.4% (active)	-76.3% (active)	-88.3% (active)	-74.3% (active)
CSc1nc(-c2ccco2)c(C#N)c(=O)n1C	107%	92.6%	102%	97%	98%	100%	1.62% (active)	103%
COc1cc2c3c(c4c5ccccc5[nH]c4c2c(OC)c1OC)C(=O)N(CCN1CCCCC1)C3=O	59.5%	96.6%	33.7%	-66.4% (active)	-56.3% (active)	-85.6% (active)	22.3%	-20% (active)
COc1ccc(NC(=O)c2ccc(Nc3ncnc4c3cnn4-c3cccc(F)c3)cc2)cc1	96.1%	104%	102%	103%	96.5%	103%	107%	100%
CCOC(=O)c1ccc[nH]1	93.3%	77.5%	105%	113%	92.6%	94.5%	88.1%	108%
COc1ccc(CN2C(=O)OC(C)(COC(C)=O)C2=O)cc1 (stereo unspecified)	91.9%	107%	107%	107%	96.3%	93.5%	100%	112%
C[C@@H]1CN(c2cnc(C(=O)Nc3cc(F)cc4cccnc34)cn2)C[C@H](C)N1	30%	102%	97%	46.2%	9.07% (active)	13.1%	91.7%	83.4%
CC12OC(CC(O)C1O)n1c3ccccc3c3c4c(c5c6ccccc6n2c5c31)C(=O)N(CCN1CCCC1)C4=O (stereo unspecified)	21.9%	52.9%	30.4%	13.9%	2.15% (active)	13.4%	13.3%	27.9%
CC1=C2[C@@H](CC1)[C@]1(C)O[C@@](C3CCNCC3)(C[C@H]1OC(=O)CO)[C@H]2OC(=O)/C=C/c1ccccc1	62.6%	81.7%	88.6%	93.6%	74.2%	74.5%	99%	97.6%
O=C1O[C@@H](c2ccccc2Cl)[C@@H]2c3cc4c(cc3CCN12)OCO4	69.9%	101%	105%	97.2%	103%	94.9%	106%	97.8%
CCOC(=O)c1cnn(CC(C)O)c1NC(=O)NCc1ccccc1C(F)(F)F (stereo unspecified)	105%	91.4%	104%	105%	95.5%	84.8%	93.8%	99.4%
C[C@H](c1nc2ccc(C#N)cc2[nH]1)[C@H]1CC[C@H]2[C@@H]3CCC4=CC(=O)CC[C@]4(C)[C@H]3CC[C@]12C	29.4%	58.9%	84.2%	89.1%	59.5%	49.7%	67.4%	68.9%
COc1ccc2c(O)c(/C=C3\N=Nc4ncccc43)oc2c1C[C@@H]1CCNC[C@H]1F	29.7%	-43.2% (active)	-9.87% (active)	-6.3% (active)	-14.5% (active)	-59.6% (active)	-21.5% (active)	-48.7% (active)
